Test results as given in PubChem BioAssay (NCI).
The panel holds about 83,000 compounds, 20% with a hit somewhere; the sample as a whole holds those more often.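 The test compound was applied at a single concentration to cells in 96-well plates for 48 hours, and percent growth was recorded.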 Active and inactive are the calls of the source. How the source made its calls: active means growth percent below 10; inactive means the rest.

Tests used:
Assay in all cases: NCI-60 one-dose screen, 48 h (100 = growth as untreated, 0 = no growth, -100 = all killed)
HOP-62 NSCLC = conditions: 10 µM unless noted
HOP-92 NSCLC = conditions: 10 µM unless noted
NCI-H522 lung = conditions: 10 µM unless noted
A549/ATCC NSCLC = conditions: 10 µM unless noted
COLO 205 colon = conditions: 10 µM
HT29 colon = conditions: 10 µM unless noted
SNB-19 CNS = conditions: 10 µM unless noted
PC-3 prostate = conditions: 10 µM unless noted
EKVX NSCLC = conditions: 10 µM unless noted
TK-10 renal = conditions: 10 µM unless noted
A498 renal = conditions: 10 µM unless noted
CCRF-CEM leukemia = conditions: 10 µM unless noted
OVCAR-8 ovarian = conditions: 10 µM unless noted
OVCAR-4 ovarian = conditions: 10 µM unless noted
SK-OV-3 ovarian = conditions: 10 µM unless noted
HS 578T breast = conditions: 10 µM unless noted
NCI-H322M lung = conditions: 10 µM unless noted
CAKI-1 renal = conditions: 10 µM unless noted

Measured: growth

N#CC1c2ccccc2C=CN1C(=O)c1ccc(N(CCCl)CCCl)cc1 (configuration not stated)
inactive: HOP-62 NSCLC 91.1% | HOP-92 NSCLC 81% | NCI-H522 lung 69% | A549/ATCC NSCLC 79% | COLO 205 colon 103% | HT29 colon 98.7% | SNB-19 CNS 82.4% | PC-3 prostate 81.1% | EKVX NSCLC 86.8% | TK-10 renal 107% | A498 renal 106% | CCRF-CEM leukemia 87% | OVCAR-8 ovarian 85.7% | OVCAR-4 ovarian 96.7% | SK-OV-3 ovarian 97.3% | HS 578T breast 99.5%

CC1(C)CC(=O)CC(C)(C)N1N=O
inactive: NCI-H322M lung 121% | HOP-62 NSCLC 97.3% | A549/ATCC NSCLC 107% | COLO 205 colon 96.2% | HT29 colon 99.4% | SNB-19 CNS 107% | EKVX NSCLC 112% | TK-10 renal 91.8% | CAKI-1 renal 99.9% | A498 renal 106% | OVCAR-4 ovarian 113% | SK-OV-3 ovarian 105%

CC(C)(C)[Si](C)(C)OC1[C@@H](O[Si](C)(C)C(C)(C)C)[C@@H](CNC(=O)NC(=O)CF)O[C@H]1n1cnc2c(NC(=O)Nc3ccccc3)ncnc21 (some centres not stated)
inactive: NCI-H322M lung 104% | HOP-62 NSCLC 87.1% | A549/ATCC NSCLC 26.2% | COLO 205 colon 84.4% | HT29 colon 25.6% | PC-3 prostate 14.5% | CAKI-1 renal 85.6% | A498 renal 70.2% | OVCAR-4 ovarian 63.8% | SK-OV-3 ovarian 89.3% | HS 578T breast 29.5%
active: CCRF-CEM leukemia 4.8%

COc1cc(C2CC(=O)Nc3nc(N)[se]c32)c(OC)c2c1OCO2 (configuration not stated)
inactive: NCI-H322M lung 22.6% | HOP-62 NSCLC 32.7% | NCI-H522 lung 99.1% | A549/ATCC NSCLC 58.9% | HT29 colon 98.5% | SNB-19 CNS 51.9% | PC-3 prostate 51.6% | EKVX NSCLC 94.4% | TK-10 renal 109% | CAKI-1 renal 89.8% | A498 renal 102% | CCRF-CEM leukemia 104% | OVCAR-8 ovarian 104% | SK-OV-3 ovarian 78.3% | HS 578T breast 91.2%

CCN1CC2(CN(CC)C1=S)C(=O)NC(=O)NC2=O
inactive: NCI-H322M lung 107% | NCI-H522 lung 84.7% | A549/ATCC NSCLC 99.9% | HT29 colon 90.3% | SNB-19 CNS 107% | PC-3 prostate 85.7% | EKVX NSCLC 99% | TK-10 renal 98.5% | CAKI-1 renal 85.4% | CCRF-CEM leukemia 101% | OVCAR-8 ovarian 101% | OVCAR-4 ovarian 93.3% | SK-OV-3 ovarian 97.4% | HS 578T breast 104%

CN(Cc1cccnc1)N=O
inactive: HOP-62 NSCLC 93.1% | HOP-92 NSCLC 95.3% | NCI-H522 lung 89.9% | A549/ATCC NSCLC 94.5% | HT29 colon 102% | SNB-19 CNS 99.9% | PC-3 prostate 95.9% | EKVX NSCLC 99.9% | TK-10 renal 91.6% | A498 renal 104% | CCRF-CEM leukemia 100% | OVCAR-4 ovarian 102% | SK-OV-3 ovarian 99.4% | HS 578T breast 89%

CNC(=O)Oc1cc(C(C)C)ccc1Sc1ccc(C(C)C)cc1OC(=O)NC
inactive: HOP-62 NSCLC 75.9% | HOP-92 NSCLC 89% | NCI-H522 lung 75.7% | A549/ATCC NSCLC 64.2% | COLO 205 colon 112% | HT29 colon 97.6% | SNB-19 CNS 79% | PC-3 prostate 53.7% | EKVX NSCLC 69.1% | TK-10 renal 84.7% | CAKI-1 renal 67% | A498 renal 88.5% | CCRF-CEM leukemia 36.5% | OVCAR-8 ovarian 66.9% | OVCAR-4 ovarian 80.8% | SK-OV-3 ovarian 80.1% | HS 578T breast 67.7%

OC1(c2ccccc2F)c2ccccc2C2=NCCN21 (configuration not stated)
inactive: NCI-H322M lung 97.2% | HOP-92 NSCLC 78.9% | A549/ATCC NSCLC 114% | HT29 colon 105% | PC-3 prostate 95.6% | EKVX NSCLC 97.8% | TK-10 renal 90.4% | CAKI-1 renal 64.4% | A498 renal 105% | CCRF-CEM leukemia 93% | OVCAR-8 ovarian 104% | OVCAR-4 ovarian 107% | SK-OV-3 ovarian 105% | HS 578T breast 110%

S=P(N1CCCCCC1)(N1CC1)N1CC1
inactive: NCI-H322M lung 121% | HOP-62 NSCLC 94.8% | NCI-H522 lung 102% | COLO 205 colon 93.9% | HT29 colon 101% | SNB-19 CNS 101% | PC-3 prostate 93.7% | EKVX NSCLC 119% | TK-10 renal 98.5% | CAKI-1 renal 96.3% | A498 renal 107% | CCRF-CEM leukemia 94.4% | OVCAR-8 ovarian 100% | OVCAR-4 ovarian 117% | SK-OV-3 ovarian 93.9% | HS 578T breast 122%

CC(CC(C#N)(c1ccccc1)c1ccccc1)N1CCOCC1 (configuration not stated)
inactive: NCI-H322M lung 107% | HOP-62 NSCLC 97.6% | A549/ATCC NSCLC 95.6% | COLO 205 colon 101% | HT29 colon 106% | SNB-19 CNS 92.2% | PC-3 prostate 90.4% | TK-10 renal 105% | A498 renal 88.8% | CCRF-CEM leukemia 99.5% | OVCAR-8 ovarian 108% | HS 578T breast 111%
